# Screens as filed in PubChem BioAssay.
# RORg inh: qHTS for inhibitors of ROR gamma transcriptional activity | Nuclear receptor ROR-gamma (Mus musculus), P51450 | Drosophila S2 Gal4-RORgamma UAS-luciferase reporter, 20 h | Potency, µM (titrated, usually from 53.6 µM), usual class: inhibitors | actives 5.4% (n = 310,000); further: nearly all actives have a fitted effect of over 60% in size
# Target sequence (P51450 whole entry, looked up, the tested form may be a part): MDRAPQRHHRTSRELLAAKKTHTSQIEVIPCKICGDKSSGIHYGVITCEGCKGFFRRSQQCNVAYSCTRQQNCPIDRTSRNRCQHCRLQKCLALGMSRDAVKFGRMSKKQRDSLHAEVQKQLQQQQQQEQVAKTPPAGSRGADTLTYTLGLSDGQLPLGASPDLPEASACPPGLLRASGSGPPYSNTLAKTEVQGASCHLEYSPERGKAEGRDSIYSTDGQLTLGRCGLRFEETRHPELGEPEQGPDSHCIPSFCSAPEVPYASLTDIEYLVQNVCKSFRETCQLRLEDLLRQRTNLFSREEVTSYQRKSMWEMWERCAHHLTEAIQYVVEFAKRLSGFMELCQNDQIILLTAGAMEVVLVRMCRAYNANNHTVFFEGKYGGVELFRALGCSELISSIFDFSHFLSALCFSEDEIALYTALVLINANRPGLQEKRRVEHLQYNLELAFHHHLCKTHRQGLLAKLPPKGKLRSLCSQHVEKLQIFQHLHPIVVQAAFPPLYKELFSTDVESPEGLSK
#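 Drosophila Schneider cells stably carrying a metallothionein-driven Gal4 DBD–ROR gamma fusion and a UAS-Photinus luciferase reporter were exposed to compound for 1 hr, then induced with copper sulfate (700 uM final) for 20 hr at ambient temperature before luminescence reading.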
# TSHR antagonist: Antagonists of the Thyroid Stimulating Hormone Receptor: HTS campaign; activity change, negative = inhibition, % at 11.5 µM; actives 0.2% (n = 330,000); AID 504810, 2011; Thyrotropin receptor (Homo sapiens), P16473; TSHR-expressing cells, TSH-stimulated cAMP HTRF, 2 h; active compounds read low;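 active means activity change below a set negative limit, meaning inhibition stronger than a set level, cut at about -70% in these data; inconclusive means activity change between two set negative limits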
#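 TSHR-expressing cells were treated with compounds, then stimulated with TSH at EC80 (4nM final) for 2 hours at 37 deg C. Cellular cAMP was measured by HTRF competition between lysate cAMP and cAMP-d2 for a cryptate-labelled anti-cAMP antibody.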
# B2AR arrestin: qHTS assay of beta-arrestin-biased ligands of beta2-adrenergic receptor | AID 492947, 2010 | actives 0.02% (n = 330,000) | Potency, µM (highest dose often 46.1 µM), actives largely listed as activators | beta-arrestin recruitment to beta2AR, cell-based reporter | Beta-2 adrenergic receptor (Homo sapiens), P07550; further: nearly all actives have a fitted effect of over 65% in size
# VP16 counter: VP16 counterscreen qHTS for inhibitors of ROR gamma transcriptional activity | Drosophila S2 Gal4-VP16 UAS-luciferase, luminescence, 20 h | Potency, µM (series often up to 53.6 µM), usual class: inhibitors | actives 3.5% (n = 310,000) | AID 2546, 2010;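 further: Gal4-VP16 expression switched on by copper sulfate through the metallothionein promoter; nearly all actives have a fitted effect of over 50% in size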
# ELG1 repair inh: qHTS screen for small molecules that inhibit ELG1-dependent DNA repair in human embryonic kidney (HEK293T) cells expressing luciferase-tagged ELG1; HEK293T ELG1-luciferase reporter, luminescence, 16 h; DNA damage induced by 5-fluorouridine; Potency, µM (titrated, usually from 46.1 µM), hits mostly inhibitors; actives 2.3% (n = 330,000); AID 504467, 2011; further: nearly all actives have a fitted effect of over 55% in size
#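 5-Fluorouridine DNA damage + compound/DMSO, 2,000 cells/well, 16 h, 37 °C/5% CO2. ONE-Glo, 30 min RT, luminescence. Readout = decrease in reporter signal.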
# Hits are given with their value; – = inactive; ? = inconclusive; · = no result shown; [ ] = remark or other dose. Shown are actives, neighbours in structure and some others; about 7.5% of the full set was active somewhere. Unless noted, the call rests on the fitted dose curve; in most records, active means well fitted curve in the direction sought with a large enough effect; inconclusive means small, poorly fitted or top-dose-only effect, or another doubt; inactive means no such curve, though single readings can be large; an effect the other way counts as inactive or inconclusive.
SMILES,RORg inh,TSHR antagonist,B2AR arrestin,VP16 counter,ELG1 repair inh
COc1ccccc1NC(=O)N1CCN(c2ccnc3cc(Cl)ccc23)CC1,–,–,–,–,12µM
Oc1[nH]c2ccccc2c1N=Nc1c(F)c(F)c(C(F)(F)F)c(F)c1F,–,–,–,–,–
Cc1ccc(N2C(SCC(=O)O)=NC(=Nc3cccc(C)c3)C23CCCC3)cc1,–,–,–,–,–
COCCNC(=O)C1(C(F)(F)F)C/C(=C\CCO)CCCO1 (centres undefined),–,·,·,–,·
O=C(COc1ccc(Cl)cc1Cl)NNC(=S)NCc1ccco1,3.16µM,–,–,?,–
COC(=O)Nc1ccc(S(=O)(=O)N2CCCC(C(=O)Nc3cccc4c3OCCO4)C2)cc1 (centres undefined),–,–,–,–,21µM
Cc1[nH]n(-c2ccccc2)c(=O)c1C(C[N+](=O)[O-])c1ccc(Br)cc1 (centres undefined),?,–,–,–,–
Cc1noc(/C=C/Nc2ccc(F)cc2F)c1[N+](=O)[O-],?,–,–,–,?
COc1ccc(N2CC(C(=O)Nc3nnc(SCC(=O)N4CCOCC4)s3)CC2=O)cc1 (centres undefined),–,–,–,–,–
COc1cccc(/C=C/C(=O)OCC(=O)c2ccc(C)c(C)c2)c1OC,·,–,–,·,–
COc1ccc(Nc2cc(C)nc3nc(C)nn23)cc1Cl,–,–,–,–,?
O=C(c1ccc(Cn2c(=O)[nH]c3ccccc3c2=O)cc1)N1CCN(c2ccc(F)cc2)CC1,?,–,–,–,18µM
O=C1c2ccccc2C(=O)c2[nH]cnc21,11µM,–,–,?,?
CCOC(=O)c1sc2nc(Cc3ccc(Cl)cc3)[nH]c(=S)c2c1C,2.82µM,–,–,?,–
CC(C)c1ccccc1NC(=S)NCC1(N(C)C)CCCCC1,15.8µM,–,–,?,–
Cc1ccc(-n2nc3c(=O)n(C(C)C(=O)NC4CC4)nc(C)c3c2C)cc1 (centres undefined),–,-114,–,–,–
CCC1CCCCN1C(=O)COC(=O)c1cccs1 (centres undefined),·,·,–,·,–
C=CCn1c(C(c2ccccc2)c2ccccc2)n[nH]c1=S,7.94µM,–,–,7.94µM,–
O=C(CCc1ccccc1)NCCSCc1c(F)cccc1Cl,?,–,–,7.94µM,–
Brc1ccc2ncnc(Nc3ccc(N4CCOCC4)cc3)c2c1,?,–,–,–,6.51µM
NC(=S)N/N=C1\CC(c2ccc3c(c2)OCCO3)Oc2ccc(F)cc21 (centres undefined),6.31µM,–,–,6.31µM,–
CN1CCC[C@@H](CC2c3ccccc3Sc3ccccc32)C1,–[2.98 µM],·,·,–,·
O=C(Nc1ccccc1)c1nc[nH]c1C(=O)NCCCCCCNC(=O)c1[nH]cnc1C(=O)Nc1ccccc1,·,–,–,·,?
Cc1cccn2c(=O)c(C=O)c(Nc3ccccc3)nc12,–,–,–,–,–
CCC(C)(C)C1CCc2[nH]nc(C(=O)N/N=C(\C)c3ccco3)c2C1 (centres undefined),?,–,–,?,?
SMILES,RORg inh,TSHR antagonist,B2AR arrestin,VP16 counter,ELG1 repair inh
Cc1ccc(OCCn2cc(/C=C(\C#N)C(=O)NCC3CCCO3)c3ccccc32)cc1 (centres undefined),?,–,–,–,?
COc1cc2cc(CN(Cc3cccs3)C(=S)Nc3cccc(C)c3)c(=O)[nH]c2cc1OC,–,–,–,?,7.31µM
Fc1ccc(Nc2nc(-c3cccnc3)nc3ccccc23)cc1,–,·,·,–,·
c1cc(-c2nnc3sc(C4CCCCC4)nn23)ccn1,–[10 µM],–,–,–,9.2µM
C=Cc1ccccc1Cl,–,·,·,–,·
COC(=O)c1ccc2c(=O)n(Cc3ccc(C(=O)NC4CCCC4)cc3)c(=S)[nH]c2c1,–,–,–,–,?
C[C@]12CC[C@H]3c4ccc(O)cc4CC[C@@H]3[C@H]1CC[C@@H]2OC(=O)CCC1CCCC1,–[10 µM],·,·,?,·
CC1(C)Oc2ccc3ccc(=O)oc3c2/C(=C/NCCN/C=C2\C(=O)C(C)(C)Oc3ccc4ccc(=O)oc4c32)C1=O,–,–,–,–,8.2µM
Cn1c(=O)c2c(nc(Br)n2C/C=N/NC(N)=S)n(C)c1=O,5.01µM,–,–,–,–
Cn1c(/C(C#N)=C(\O)c2cccc(F)c2)nc2ccccc21,7.1µM,–,–,7.1µM,–
COCCOn1c(SCCOC)nc2ccccc2c1=O,–,–,–,–,–
COc1ccc(C(=O)O/N=C(\N)c2ccccc2)cc1OC,–,–,–,–,?
CCn1c2ccccc2c2cc(NC(=O)c3cccc(OC)c3OC)ccc21,?,–,–,–,15µM
O=C(NCCCNC(=O)c1ccc(Cl)cc1Cl)c1ccco1,–,–,–,–,–
COc1ccc2sc(-c3ccc(S(C)(=O)=O)cc3)c(C(=O)NCCCN3CCCC3=O)c2c1,·,–,–,·,16µM
O=C(Nc1nnc(-c2cccs2)o1)C1CC1,7.1µM,–,–,7.1µM,?
Cc1ccsc1/C=N/NC(=O)c1ccc2c(c1)OCCO2,1.4µM,–,–,–,?
CC(=O)N[C@@H](CC(C)C)C(=O)N[C@@H](CCCNC(=N)N)C(=O)N[C@@H](Cc1cnc[nH]1)C(=O)N[C@@H](Cc1ccc(O)cc1)C(=O)N[C@@H](CC(C)C)C(=O)N[C@@H](CC(N)=O)C(=O)N[C@@H](CC(C)C)C(=O)N[C@@H](CC(C)C)C(=O)N[C@H](C(=O)N[C@@H](CCCNC(=N)N)C(=O)N[C@@H](CCC(N)=O)C(=O)N[C@@H](CCCNC(=N)N)C(=O)N[C@@H](Cc1ccc(O)cc1)C(N)=O)[C@@H](C)O,–,·,·,–,·
O=[N+]([O-])c1ccccc1/C=C/C=N/Nc1ccc(S(=O)(=O)Nc2ccc(Cl)cc2)cc1[N+](=O)[O-],–,–,–,–,?
CCNc1ncc2nc(-c3ccc(F)cc3)c(=O)n(CCc3ccccc3)c2n1,–,·,·,–,·
Cc1nc2ccccc2n1CC(=O)NCc1ccccc1,–,–,–,6.3µM,–
O=c1cc(O)n(-c2ccccc2F)c(=S)[nH]1,–,–,–,–,–
CN(C)c1ncc2nc(-c3ccc(Cl)cc3)c(=O)n(C3CC3)c2n1,–,·,·,–,·
CC1CCCCN1CCCOC(=O)c1ccccc1 (centres undefined),–,·,·,–,·
O=C(NC(=S)Nc1ccc2oc(-c3cccnc3)nc2c1)c1cccc(Cl)c1,20µM,–,–,–,–
